PLK1 PBD inh: qHTS for Inhibitors of PLK1-PDB (polo-like kinase 1 - polo-box domain): Primary Screen; Serine/threonine-protein kinase PLK1 (Homo sapiens), P53350; Plk1 PBD binding of FITC phosphopeptide, fluorescence polarization; Potency, µM, inactives show max response, negative = inhibition, hits mostly inhibitors; hit rate 2.8% among 360,000; AID 720504, 2013; also: series mostly up to about 57 µM; nearly all actives have a fitted effect of over 65% in size
GCN5L2 inh: qHTS Assay for Inhibitors of GCN5L2. GCN5L2 HAT assay, ThioGlo1 CoA-SH fluorescence. Potency, µM (series often up to 58.9 µM), without a hit: at the top dose activity change, negative = inhibition, actives largely listed as inhibitors. hit rate 0.21% among 390,000
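Preincubate 20nM GCN5L2 with compound 15 min, RT → add 50uM ThioGlo1 + 75uM H3(1-25) + 70uM acetyl-CoA → read fluorescence 0 and 20 min. Primary qHTS; fluorescent artifacts likely.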
DT40 TDP1 CPT: qHTS for Inhibitors of human tyrosyl-DNA phosphodiesterase 1 (TDP1): qHTS in cells in presence of CPT. chicken DT40 Tdp1-/-;hTDP1 cells + 20 nM CPT, ATP luminescence, 48 h. Potency, µM (top dose mostly 46.2 µM), without a hit: at the highest dose activity change, negative = growth inhibition, hits mostly inhibitors. hit rate 12% among 420,000. AID 686979, 2013; also: nearly all actives have a fitted effect of over 55% in size
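Chicken DT40 Tdp1-/- cells complemented with human TDP1, 400 cells/well, exposed to compounds plus 20 nM camptothecin for at least 48 h at 37 C; viability read as ATP content by CellTiter-Glo luminescence.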
DT40 TDP1 no CPT: qHTS for Inhibitors of human tyrosyl-DNA phosphodiesterase 1 (TDP1): qHTS in cells in absence of CPT; DT40 Tdp1-/- hTDP1 cells, no CPT, ATP luminescence, 48 h; Potency, µM (highest dose often 46.2 µM), for the others: at the top dose activity change, negative = growth inhibition, actives largely listed as inhibitors; hit rate 15% among 420,000; AID 686978, 2013; also: nearly all actives have a fitted effect of over 55% in size
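Seeded 400 DT40-hTDP1 cells/well (vehicle DMSO, no 20 nM CPT); pinned compounds; ≥48 hr at 37 °C; CellTiter-Glo luminescence as viability measure.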
TDP1 block: qHTS Assay for Inhibitors of Tyrosyl-DNA Phosphodiesterase (TDP1); Potency, µM (titrated, usually from 130 µM), without a hit: at the top dose activity change, negative = inhibition, usual class: inhibitors; AID 485290, 2010; recombinant TDP1, AlphaScreen DNA substrate cleavage; hit rate 0.28% among 350,000; Tyrosyl-DNA phosphodiesterase 1 (Homo sapiens), Q9NUW8; also: nearly all actives have a fitted effect of over 40% in size
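Enzyme-compound mixtures sat 15 min at room temperature, followed by a 5 min reaction with 15 nM final substrate and 10 min with AlphaScreen beads. Recombinant human Tdp1 was used at 1 nM final.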
VDR inhibitor: Inhibitors of the vitamin D receptor (VDR): qHTS. Potency, µM, without a hit: max response, negative = inhibition, actives largely listed as inhibitors. hit rate 0.93% among 400,000. VDR-SRC2-3 peptide fluorescence polarization, 2 h
Target sequence (P11473 whole entry, looked up): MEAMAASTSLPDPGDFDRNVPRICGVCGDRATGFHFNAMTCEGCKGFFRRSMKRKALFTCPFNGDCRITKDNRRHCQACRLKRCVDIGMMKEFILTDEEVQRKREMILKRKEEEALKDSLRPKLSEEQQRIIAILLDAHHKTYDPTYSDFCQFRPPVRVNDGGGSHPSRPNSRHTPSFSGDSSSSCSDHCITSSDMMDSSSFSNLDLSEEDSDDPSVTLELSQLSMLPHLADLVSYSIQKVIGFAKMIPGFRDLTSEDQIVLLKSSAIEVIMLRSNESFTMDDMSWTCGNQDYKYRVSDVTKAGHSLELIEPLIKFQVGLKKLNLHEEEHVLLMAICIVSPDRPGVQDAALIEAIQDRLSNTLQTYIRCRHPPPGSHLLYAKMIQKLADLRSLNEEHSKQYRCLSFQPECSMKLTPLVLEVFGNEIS
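Signal is fluorescence polarization, reporting how far test compounds block the interaction of VDR with the SRC2-3 coregulator peptide after a 2 h room-temperature incubation.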
Starred values were filed as active, the others as inactive; ? = inconclusive; . = not tested or not shown; [ ] = another dose, or the depositor's remark. Compounds with a hit are over-represented: about 18% of the library has one in this group of screens. Calls follow the shape of the dose curve; as a rule, active = well fitted curve in the direction sought with a large enough effect; inconclusive = small, poorly fitted or top-dose-only effect, or another doubt; inactive = no such curve, though single readings can be large; an effect the other way counts as inactive or inconclusive. % is scaled to controls: 0 for no effect and ±100 for the full control effect; potency is read from the fitted curve at half-maximal effect.

SMILES	PLK1 PBD inh	GCN5L2 inh	DT40 TDP1 CPT	DT40 TDP1 no CPT	TDP1 block	VDR inhibitor
Cc1nc2c(ccc3c2ccc2nc(C)sc23)s1	-2%	-11%	12%	2%	7%	-7%
CSc1ccc(/C=C2/C(C)=C(CC(=O)O)c3cc(F)ccc32)cc1	.	?	-21%	-7%	16%	45µM*
COCC(=O)N1C[C@H](C)[C@H](OC)CN(C)C(=O)c2cc(NC(=O)Nc3cccc(F)c3)ccc2OC[C@@H]1C	-1%	.	12µM*	10µM*	.	.
O=C(c1cnccn1)N1CCC2(CCCN(c3ccncc3)C2)CC1	.	15%	2%	-12%	.	5%
COc1ccc2[nH]c3c(c2c1)CCN1C(=O)C(CC(=O)NC/C=C(\C)CCC=C(C)C)C[C@H](C(=O)N(C(C)C)C(C)C)[C@@]31C (stereo not given in full)	-4%	-18%	?	18µM*	4%[56.1 µM]	-17%
CCOC(=O)c1cc2c(=O)n3ccccc3nc2n(CCCOC)c1=NC(=O)c1c(-c2ccccc2Cl)noc1C	.	1%	-1%	4%	3%	-4%
CN1CCN(c2ccc(CNC(=O)C3Cc4c(-c5ccc(Cl)cc5)ccnc4O3)cc2)CC1 (stereo not given)	-13%	.	?	16µM*	.	.
Cc1ccc(CNC(=O)C2CCCN(c3nnc(-n4c(C)ccc4C)s3)C2)cc1 (stereo not given)	.	-4%	?	18µM*	5%	17%
O=C(Cc1ccccc1)N1CCN(c2ccc([N+](=O)[O-])cc2)CC1	2%	-27%	?	?	.	-5%
CC1=NOC(=O)/C1=C/c1ccc(O)cc1	9.5µM*	-4%	?	?	-4%	?
Cc1ccc(S(=O)(=O)N2CCN(Cc3ccccc3)CC2)c(C)c1NS(C)(=O)=O	.	-2%	-11%	-24%	5%	1%
Nc1ccn([C@@H]2O[C@H](CNCc3cnc(N4CCOCC4)s3)[C@@H](O)[C@H]2O)c(=O)n1	2%	.	0%	?	.	.
Cc1n[nH]c(=O)c2c(NC(=O)CSc3ccc(Br)cc3)oc(C)c12	?	-4%	-21%	?	0%	-24%
COc1c(-c2coc3cc4c(cc3c2=O)CC(OC(C)=O)C(C)(C)O4)ccc2c1C=CC(C)(C)O2 (stereo not given)	.	-8%	1.3µM*	0.92µM*	10%[56.1 µM]	5%
CN(Cc1ccco1)c1cc(-c2ccoc2)ncn1	.	32µM*	-19%	-2%	.	28µM*
O=C(CCn1cnc2onc(-c3ccc(F)cc3)c2c1=O)Nc1cccc(C(F)(F)F)c1	.	-6%	16µM*	16µM*	-4%	13%
CN(C)c1ccc(CC(=O)N2CCCCC2c2cc(C(=O)Nc3cccc4c3CCCC4)no2)cc1 (stereo not given)	-3%	.	26µM*	?	.	.
NNC(=O)c1ccc(CSc2n[nH]c(=O)[nH]c2=O)cc1	3%	-19%	-13%	-17%	45µM*	3%
COc1ccc([N+](=O)[O-])cc1C(=O)Nc1ccc(Cc2ccncc2)cc1	0%	3%	-12%	?	6%	-8%
Cc1cc(C(=O)N2CCN(c3cccc(Cl)c3)CC2)c2c(C)nn(-c3ccccc3Cl)c2n1	.	-9%	?	29µM*	0%	-18%
Cc1cc(C)cc(N2C(=O)CSC23C(=O)N(CC(=O)NCCc2ccccc2)c2ccccc23)c1 (stereo not given)	.	-3%	?	?	-4%	-2%
Cc1c(C(=O)OC2CCCCC2)[nH]c2c1C(=O)CC(c1ccc(F)cc1)C2 (stereo not given)	.	2%	?	?	-5%	-20%
O=C1CC(c2ccc(Cl)cc2)CC(=O)C1CS(=O)(=O)c1ccccc1 (stereo not given)	27µM*	?	2%	-4%	2%	?
COc1cccc(/C=N/Nc2ncnc3scc(-c4ccccc4)c23)c1O	11%	-13%	1µM*	1.5µM*	10%	-2%
COc1ccc(NCC(=O)Nc2ccc(Cl)cc2C)c(OC)c1	-23%	-12%	?	29µM*	8%	-5%
SMILES	PLK1 PBD inh	GCN5L2 inh	DT40 TDP1 CPT	DT40 TDP1 no CPT	TDP1 block	VDR inhibitor
CCCCN(CC)C(=O)CCCn1c(=O)c2cccn2c2ccccc21	.	-8%	?	21µM*	12%	5%
CN(C)CCNC(=O)c1ccc(-c2cnn(C)c2)c2ccoc12	5%	.	4%	-18%	.	.
CC(=O)N/C(=C\c1ccccc1)C(=O)OCc1cccc(S(=O)(=O)N(C)C)c1	4%	22%	16µM*	?	.	7%
C/C(=N\Nc1ccc([N+](=O)[O-])cc1[N+](=O)[O-])c1cc2c(ccc3ccccc32)oc1=O	.	0%	.	.	.	.
COC(=O)[C@@]12CCCCN1[C@H](c1ccc(-c3ccc(C(C)=O)cc3)cc1)[C@@H]1C(=O)N(C)C(=O)[C@@H]12	-13%	-25%	15µM*	23µM*	2%	-12%
O=C(NCc1cccc(Cl)c1)C1Cc2c(-c3ccc(Cl)cc3)ccnc2O1 (stereo not given)	-2%	.	?	?	.	.
CCOC(=O)C1=C(O)/C(=C/c2ccc(CNC(=O)C(=O)Nc3ccc(C)cc3)o2)N=C1C	-11%	?	?	6.5µM*	-1%	14%
COc1cc(C(=O)O[C@H]2C/C(C)=C/CC[C@@]3(C)O[C@@H]3[C@H](O)[C@@H]2C(C)C)cc(OC)c1OC	1%	-7%	16µM*	23µM*	.	-5%
COc1ccc(/C=N/Nc2nccnc2Cl)c(OC)c1	-18%	-11%	5%	-14%	0%	-1%
Cc1ccc(S(=O)(=O)NC(C)(C)CN2CCC(Cc3ccccc3)CC2)cc1	-4%	-7%	16µM*	18µM*	.	16%
O=C(CCC1CCCN(Cc2ccc3c(c2)CCO3)C1)NCc1ccc(F)c(F)c1 (stereo not given)	-1%	28%	-4%	-9%	-4%	-10%
CCC(C)CNC(=O)c1cccc(OC2CCN(CC(C)(C)C)CC2)c1 (stereo not given)	6%	.	?	29µM*	.	8%
CN1CC(=O)N2C(c3ccc(Cl)cc3)c3[nH]c4ccccc4c3C[C@H]2C1=O (stereo not given in full)	-8%	-15%	15µM*	?	.	-5%
CC1CCN(c2nc3ccccn3c(=O)c2C=O)CC1	5%	1%	-13%	0%	1%	-12%

High-throughput results (PubChem)
